For eight compounds, composite z-score, composite Z-score and z-score results are on record in PubChem BioAssay.

The target in one experiment is Albumin (Bos taurus) (UniProt P02769). As to the kind of experiment: compounds binding labelled BSA control protein – biochemical, small-molecule microarray, Alexa647 label, 635/667 nm fluorescence, artefact control for SMM control protein annotation, profiling panel (AID 1118).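 Also: score merges 667 nm emission intensity and signal-to-noise per printed compound spot.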 As to conditions: BSA-A647 binding, fluorescence 635 nm, higher = more signal.
Experiment [1] is described as follows: probe aXIP binding to arrayed compounds – biochemical, NeuroSMM set, 635/667 nm fluorescence, primary screen (AID 1119).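 Also: probe is the protein aXip251-270 applied at 1 µg/mL to compound-printed slides; binding of probe to printed compounds measured as 667 nm fluorescence plus signal to noise.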 To be noted: small-molecule microarray, higher = more signal, called active from +8 up or from −8 down.
Experiment [2] can be described thus: probe aNOTCH3 binding on compound microarray – biochemical, small-molecule microarray, 635/667 nm fluorescence, primary screen (AID 1120).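 Also: probe is a biotin-tagged antibody raised against NOTCH3 rather than NOTCH3 protein; score merges spot fluorescence near 667 nm with spot signal to noise.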 As to conditions: higher = more signal.
A short description of experiment [3]: probe aNOTCH2 binding on compound microarray – biochemical, small-molecule microarray, 635/667 nm fluorescence, primary screen (AID 1121).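 Also: score merges feature fluorescence read at 667 nm with its signal to noise.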 As to conditions: higher = more signal.
Experiment [4] concerns the target Carbonic anhydrase 2 (Homo sapiens) (UniProt P00918). The experiment is described as follows: compounds binding carbonic anhydrase 2 – biochemical, small-molecule microarray, Alexa647-labelled CAII, profiling panel (AID 1122). As to conditions: CAII-A647 binding fluorescence, higher = more signal.
Experiment [5] can be described thus: COS7 lysate on small-molecule microarray, probe aHis, 635 nm (AID 1123).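 Also: z-score combines 667nm fluorescence intensity with signal-to-noise per printed compound spot.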 To be noted: COS7 cell lysate, fluorescence, higher = more signal.
Experiment [6] is described as follows: probe aLAP1 signal on lysate-treated microarray – cell lysate, small-molecule microarray, COS7 lysate, primary screen (AID 1124).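 Also: lysate comes from COS7 cells expressing LAP1 and is applied at 0.3 µg/mL; score merges spot fluorescence near 667 nm with signal-to-noise over triplicate slides.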 To be noted: probe aLAP1, fluorescence, higher = more signal.
A further experiment concerns Sam68 (KHDRBS1). The experiment is described as follows: compounds binding KHDRBS1 protein – biochemical, small-molecule microarray, 635 nm fluorescence, primary screen (AID 1125).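 Also: score merges 667 nm channel intensity with signal to noise over triplicate slides.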 As to conditions: higher = more signal.
Experiment [7] deals with Chordin-like protein 2 (CHRDL2). The experiment is described as follows: compounds binding chordin-like 2 – biochemical, small-molecule microarray, 635 nm fluorescence, primary screen (AID 1126).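 Also: printed compound slides probed with Chrdl2 protein at 4 µg/mL for 1 h at 4 C; score merges 667 nm emission intensity with signal to noise over three replicate slides.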 To be noted: fluorescence 635 nm, higher = more signal.
Experiment [8] addresses Concanavalin-A (Canavalia ensiformis) (UniProt P02866). The experiment is described as follows: compounds binding concanavalin A lectin – biochemical, small-molecule microarray, Alexa647 label, 635 nm, artefact control for SMM control protein annotation, primary screen (AID 1127).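 Also: z combines 667 nm emission intensity with signal-to-noise across three replicate slides.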 As to conditions: ConA-A647 binding fluorescence, higher = more signal.
Experiment [9] can be described thus: compounds binding Alexa647 anti-His antibody – biochemical, small-molecule microarray, 635 nm fluorescence, artefact control for SMM control protein annotation, primary screen (AID 1128).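 Also: score merges feature fluorescence with signal-to-noise for each printed compound spot.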 To be noted: higher = more signal.
Experiment [10] deals with Human papillomavirus type 1a E7 protein (residues 1-88). The experiment is described as follows: HPV1a E7 small-molecule binders, primary screen, biochemical, small-molecule microarray, residues 1-88, 635 nm (AID 1129). To be noted: small-molecule microarray binding, fluorescence 635 nm; higher = more signal.
The target in experiment [11] is Focal adhesion kinase 1 (Homo sapiens) (UniProt Q05397). The experiment is described as follows: PTK2 protein binding on printed compound slides – biochemical, small-molecule microarray, 635/667 nm fluorescence, BSA, DTT, primary screen (AID 1130).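 Also: composite of spot emission at 667 nm and signal to noise over triplicate slides.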 As to conditions: 635 nm fluorescence, higher = more signal.
The subject of experiment [12] is Fibrinogen (Alexa647-labelled). As to the kind of experiment: Alexa647-fibrinogen binding to printed small molecules – biochemical, small-molecule microarray, 635/667 nm fluorescence, artefact control for SMM control-protein annotation, profiling panel (AID 1131).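 Also: z-score merges 667 nm fluorescence with per-spot signal-to-noise over triplicate slides.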 To be noted: fibrinogen-A647 binding fluorescence, higher = more signal.
In experiment [13] the target is Follistatin (Homo sapiens) (UniProt P19883). The experiment is described as follows: FST protein binding to printed compounds – biochemical, small-molecule microarray, 635/667 nm fluorescence, primary screen (AID 1132). As to conditions: 635 nm fluorescence, higher = more signal.
Experiment [14] has as its target Fibroblast growth factor 2 (Homo sapiens) (UniProt P09038). As to the kind of experiment: basic fibroblast growth factor binding to printed compounds – biochemical, small-molecule microarray, 635/667 nm fluorescence, primary screen (AID 1133). As to conditions: FGF2, fluorescence 635/667, higher = more signal.
Experiment [15] can be described thus: JC-1 mitochondrial potential readout, lung cancer cells – cell-based, A549, JC-1 fluorescence, basal, 24 h, 100 nL, profiling panel (AID 1138).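 Also: A549 lung adenocarcinoma cells under basal conditions with no added stimulus; test concentration not given here.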 To be noted: higher = more signal.
The next experiment concerns Lefty1. As to the kind of experiment: Lefty1 protein binding to printed compounds – biochemical, small-molecule microarray, 635/667 nm fluorescence, primary screen (AID 1139). To be noted: fluorescence 635/667, higher = more signal.
In experiment [16] the test system is wheat germ agglutinin (Triticum aestivum), Alexa647-labelled. As to the kind of experiment: Alexa647-WGA lectin binding to printed small molecules – biochemical, small-molecule microarray, 635/667 nm fluorescence, artefact control for SMM control-protein annotation, profiling panel (AID 1140).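 Also: score merges 667 nm feature emission with signal to noise over triplicate slides.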 To be noted: WGA-A647 binding, 635 nm fluorescence, higher = more signal.

Experiment [17] addresses Luciferin 4-monooxygenase (Photinus pyralis) (UniProt P08659). The experiment is described as follows: inhibition of purified Photinus pyralis luciferase – biochemical, luminescence, purified enzyme, 2006 set, primary screen (AID 1141).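 Also: cell-free assay with purified firefly luciferase at 100 ng per well in PBS; test concentration not given here.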 To be noted: purified firefly luciferase, SteadyGlo luminescence, 30 min; higher = more signal, called active from +8 up or from −8 down.

Each structure is given as a SMILES string. Active and inactive are the calls of the source.

Concanavalin-A (Canavalia ensiformis), sequence (P02866 whole entry, looked up): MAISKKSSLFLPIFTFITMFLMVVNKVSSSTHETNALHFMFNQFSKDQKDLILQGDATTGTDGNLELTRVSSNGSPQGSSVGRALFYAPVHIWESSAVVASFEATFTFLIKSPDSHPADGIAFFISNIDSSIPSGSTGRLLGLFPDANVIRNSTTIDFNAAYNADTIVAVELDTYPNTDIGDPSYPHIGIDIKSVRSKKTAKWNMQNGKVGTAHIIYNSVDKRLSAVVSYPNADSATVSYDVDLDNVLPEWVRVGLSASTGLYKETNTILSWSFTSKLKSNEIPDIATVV
Luciferin 4-monooxygenase (Photinus pyralis), sequence (P08659 whole entry, looked up): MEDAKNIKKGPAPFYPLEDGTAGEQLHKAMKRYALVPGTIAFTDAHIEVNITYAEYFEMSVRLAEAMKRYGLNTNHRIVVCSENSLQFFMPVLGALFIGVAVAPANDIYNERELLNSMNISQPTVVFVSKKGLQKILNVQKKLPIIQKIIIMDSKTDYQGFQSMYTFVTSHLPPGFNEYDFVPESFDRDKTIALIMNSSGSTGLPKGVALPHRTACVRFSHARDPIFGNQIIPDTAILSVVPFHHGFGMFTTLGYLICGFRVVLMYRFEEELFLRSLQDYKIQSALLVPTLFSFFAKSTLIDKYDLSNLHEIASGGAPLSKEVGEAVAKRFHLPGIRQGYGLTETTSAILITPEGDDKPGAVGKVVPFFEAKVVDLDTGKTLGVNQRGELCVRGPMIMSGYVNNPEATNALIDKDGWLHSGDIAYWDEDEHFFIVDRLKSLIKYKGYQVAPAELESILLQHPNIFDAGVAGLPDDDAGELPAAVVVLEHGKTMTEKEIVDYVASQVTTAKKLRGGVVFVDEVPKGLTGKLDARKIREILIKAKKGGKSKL
Focal adhesion kinase 1 (Homo sapiens), sequence (Q05397 whole entry, looked up): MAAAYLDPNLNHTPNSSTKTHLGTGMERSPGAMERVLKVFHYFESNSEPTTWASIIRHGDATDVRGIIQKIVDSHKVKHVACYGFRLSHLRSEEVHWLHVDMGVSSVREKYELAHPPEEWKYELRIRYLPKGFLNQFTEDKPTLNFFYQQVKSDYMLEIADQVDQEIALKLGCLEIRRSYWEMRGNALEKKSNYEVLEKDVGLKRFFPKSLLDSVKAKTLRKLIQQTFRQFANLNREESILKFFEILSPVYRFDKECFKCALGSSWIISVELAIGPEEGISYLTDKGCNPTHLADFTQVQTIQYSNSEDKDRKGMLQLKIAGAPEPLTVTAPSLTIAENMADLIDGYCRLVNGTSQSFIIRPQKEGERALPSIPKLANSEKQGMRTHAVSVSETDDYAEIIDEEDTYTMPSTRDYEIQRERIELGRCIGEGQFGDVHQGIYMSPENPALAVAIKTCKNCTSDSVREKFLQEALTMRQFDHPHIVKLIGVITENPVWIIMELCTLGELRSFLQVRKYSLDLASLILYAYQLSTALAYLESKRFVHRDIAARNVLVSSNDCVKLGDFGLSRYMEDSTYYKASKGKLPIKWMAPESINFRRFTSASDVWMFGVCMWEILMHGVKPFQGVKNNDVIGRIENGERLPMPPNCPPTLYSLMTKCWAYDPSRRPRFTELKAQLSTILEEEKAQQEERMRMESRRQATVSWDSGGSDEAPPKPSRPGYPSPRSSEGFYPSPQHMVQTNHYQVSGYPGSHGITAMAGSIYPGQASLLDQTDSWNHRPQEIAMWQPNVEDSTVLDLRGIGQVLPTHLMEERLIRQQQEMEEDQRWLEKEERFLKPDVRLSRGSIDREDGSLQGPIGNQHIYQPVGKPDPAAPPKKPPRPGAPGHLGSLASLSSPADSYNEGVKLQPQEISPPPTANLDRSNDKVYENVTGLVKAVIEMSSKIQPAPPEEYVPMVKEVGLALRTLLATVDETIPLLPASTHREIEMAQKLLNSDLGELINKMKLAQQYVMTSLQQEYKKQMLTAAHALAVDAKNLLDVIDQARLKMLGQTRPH
Fibroblast growth factor 2 (Homo sapiens), sequence (P09038 whole entry, looked up): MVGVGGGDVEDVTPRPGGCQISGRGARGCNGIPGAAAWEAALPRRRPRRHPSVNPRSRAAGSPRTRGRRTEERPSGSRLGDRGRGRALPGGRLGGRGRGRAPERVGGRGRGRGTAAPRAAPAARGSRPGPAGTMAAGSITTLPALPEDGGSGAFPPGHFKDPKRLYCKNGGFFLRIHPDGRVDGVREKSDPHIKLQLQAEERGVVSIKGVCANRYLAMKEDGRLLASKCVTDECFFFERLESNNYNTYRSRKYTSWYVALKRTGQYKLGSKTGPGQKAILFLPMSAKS
Albumin (Bos taurus), sequence (P02769 whole entry, looked up): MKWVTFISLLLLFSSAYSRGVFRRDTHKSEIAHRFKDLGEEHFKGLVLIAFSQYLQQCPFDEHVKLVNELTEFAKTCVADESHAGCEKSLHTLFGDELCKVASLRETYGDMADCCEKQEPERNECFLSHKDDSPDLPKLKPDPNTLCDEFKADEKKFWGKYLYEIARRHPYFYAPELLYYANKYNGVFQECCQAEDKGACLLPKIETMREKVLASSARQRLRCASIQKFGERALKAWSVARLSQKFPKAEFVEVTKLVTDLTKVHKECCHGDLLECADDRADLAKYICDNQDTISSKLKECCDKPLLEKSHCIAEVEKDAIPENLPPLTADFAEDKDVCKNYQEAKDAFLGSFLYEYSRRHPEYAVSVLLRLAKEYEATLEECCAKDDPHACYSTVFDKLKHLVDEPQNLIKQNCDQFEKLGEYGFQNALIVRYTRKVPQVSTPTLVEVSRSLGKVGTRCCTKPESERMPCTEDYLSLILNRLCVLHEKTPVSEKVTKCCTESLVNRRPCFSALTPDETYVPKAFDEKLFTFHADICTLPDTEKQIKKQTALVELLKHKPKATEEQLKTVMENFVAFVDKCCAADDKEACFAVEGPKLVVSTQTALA
Follistatin (Homo sapiens), sequence (P19883 whole entry, looked up): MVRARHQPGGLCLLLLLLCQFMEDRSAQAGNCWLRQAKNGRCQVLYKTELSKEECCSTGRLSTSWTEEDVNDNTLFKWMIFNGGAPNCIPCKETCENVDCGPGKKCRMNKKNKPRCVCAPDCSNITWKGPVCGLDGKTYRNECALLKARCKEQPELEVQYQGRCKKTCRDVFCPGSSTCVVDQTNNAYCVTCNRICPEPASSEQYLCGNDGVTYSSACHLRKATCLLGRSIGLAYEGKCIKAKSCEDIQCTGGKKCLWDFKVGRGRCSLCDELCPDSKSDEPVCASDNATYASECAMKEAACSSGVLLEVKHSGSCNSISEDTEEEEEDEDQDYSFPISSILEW

As to `CN(C)C(=O)[C@@]1(CCS(=O)(=O)c2ccccc2)COC(c2ccc(OCCCO)cc2)=N1`, the composite z-score with Albumin (Bos taurus) was 0.401; in experiment [2], 0.125; in experiment [3], -0.0406; in [4], 0.813; in experiment [5], 2.28; in experiment [6] it was 0.441. Further, the composite z-score in the experiment on Sam68 (KHDRBS1) is 0.203; in experiment [7], -0.466; in [8], 0.469; in [9], 1.45; in experiment [10] it was 1.24; in [11], 0.119. Besides, the composite z-score is 0.993 in experiment [12]; 0.66 in experiment [13]; -0.0861 in [14]; -0.589 in the experiment on Lefty1; 0.93 in [16]. Also, the composite Z-score in experiment [1] was 0.319 (inactive). The z-score in experiment [15] was -0.572; in experiment [17], -0.446 (inactive).
Turning to `COc1ccccc1CN1C(=O)c2ccccc2[C@@H](C(=O)NC2CC2)[C@@H]1c1ccc(CO)cc1`, the composite z-score is -1.07 with Albumin (Bos taurus); 0.0522 in [2]; -0.0449 in [3]; 0.602 in experiment [4]; 1.05 in experiment [5]; 0.849 in experiment [6]. Further, the composite z-score was determined as 1.31 in the experiment on Sam68 (KHDRBS1); 0.837 in experiment [7]; 1.14 in [8]; 2.77 in [9]; 1.23 in experiment [10]; 0.344 in [11]. Further, the composite z-score in experiment [12] amounted to 0.725; in [13], 1.42; in experiment [14], 1.66; in the experiment with Lefty1, 1.5; in experiment [16] it was 0.85. Moreover, the composite Z-score in experiment [1] is 0.0824 (inactive). Besides, the z-score in [15] was 1.76; in [17] it was -0.659 (inactive).
For `CCOC(=O)C1=CC[C@@H](c2ccccc2)N(S(=O)(=O)c2ccc(C)cc2)[C@H]1c1ccccc1C`, the composite z-score is 0.767 with Albumin (Bos taurus); 0.183 in experiment [2]; 0.103 in [3]; 0.743 in [4]; 0.838 in experiment [5]; 0.201 in [6]. The composite z-score in the experiment with Sam68 (KHDRBS1) is 0.841; in [7] it was -0.0352; in experiment [8], 0.705; in experiment [9], 0.109; in experiment [10], 0.893; in experiment [11], 0.0769. The composite z-score in experiment [12] was found to be 0.394; in experiment [13], 0.74; in experiment [14], 0.545; with Lefty1, 0.384; in experiment [16], 0.406. Also, in [1], the composite Z-score is -0.663 (inactive). For the same compound, the z-score in experiment [15] is 1.86; in [17], 2.49 (inactive).
Regarding `C=CCC(OC(C)=O)[C@@H]1[C@@H](N(Cc2ccc(-c3ccccc3)cc2)C(=O)Cc2ccc(OC)cc2)c2cc(OCCCO)ccc2N1C(=O)Cc1ccc2ccccc2c1` (stereo not given in full), the composite z-score in the experiment with Albumin (Bos taurus) is 0.0549; in [2] it was -0.0841; in experiment [3] it was -0.112; in experiment [4], 0.064; in experiment [5], 0.49; in experiment [6], -0.149. Further, the composite z-score in the experiment with Sam68 (KHDRBS1) is -0.493; in experiment [7] it was -0.0169; in experiment [8] it was -1.7; in experiment [9], -0.142; in [10], -0.442; in experiment [11], 0.151. For the same compound, the composite z-score is 0.389 in [12]; -0.0399 in experiment [13]; -0.197 in [14]; 0.168 in the experiment on Lefty1; 0.182 in experiment [16]. Also, the composite Z-score in experiment [1] was 0.142 (inactive). Also, the z-score in experiment [15] is 0.112; in [17], -0.358 (inactive).
With `COc1cc2c(cc1OC)CN(C(=O)[C@@H]1[C@H]3C(=O)O[C@H](c4ccccc4)[C@H](c4ccccc4)N3[C@H](c3ccc(O)cc3)[C@@]13C(=O)Nc1ccccc13)CC2`, the composite z-score was 0.551 with Albumin (Bos taurus); -0.0647 in experiment [2]; -0.117 in experiment [3]; 0.622 in [4]; 1.74 in experiment [5]; 0.169 in experiment [6]. Besides, the composite z-score is 0.751 in the experiment with Sam68 (KHDRBS1); 0.257 in experiment [7]; 1.13 in [8]; 0.948 in experiment [9]; 1.21 in experiment [10]; 0.684 in experiment [11]. Moreover, the composite z-score in experiment [12] came to 0.962; in [13] it was 0.421; in experiment [14], 0.246; in the experiment with Lefty1, 0.259; in experiment [16], 0.965. For the same compound, the composite Z-score in [1] was 0.799 (inactive). Also, the z-score in [15] was -0.379; in [17], 0.81 (inactive).
In the case of `Cc1ccc([C@@H]2C[C@@H](Sc3ccccc3)[C@H](C(=O)O)CN2S(=O)(=O)c2ccc(C)cc2)cc1`, the composite z-score in the experiment with Albumin (Bos taurus) turned out to be 0.26; in experiment [2], 0.171; in [3], 0.0019; in experiment [4] it was 0.726; in [5], 2.89; in experiment [6] it was 0.986. Besides, the composite z-score with Sam68 (KHDRBS1) is 1.29; in experiment [7] it was -0.144; in experiment [8] it was 1.03; in experiment [9], 1.98; in [10], 1.26; in experiment [11] it was 0.373. The composite z-score was determined as 0.956 in experiment [12]; 0.868 in [13]; 0.507 in experiment [14]; 0.589 in the experiment on Lefty1; 1.14 in experiment [16]. The composite Z-score in [1] is -0.571 (inactive). The z-score in experiment [15] is -1.42; in experiment [17], 1.88 (inactive).
With `C=CCC(OC(C)=O)[C@@H]1[C@@H](N(Cc2cc3ccccc3o2)C(=O)c2cccc3ccccc23)c2cc(OCCCO)ccc2N1C(=O)c1ccc(-c2ccccc2)cc1` (stereo not given in full), the composite z-score is 0.236 with Albumin (Bos taurus); 0.0779 in experiment [2]; -0.113 in experiment [3]; -0.0159 in experiment [4]; 0.317 in experiment [5]; -0.187 in [6]. Further, the composite z-score was 0.195 with Sam68 (KHDRBS1); 0.107 in experiment [7]; -0.505 in experiment [8]; -0.202 in experiment [9]; 0.0155 in experiment [10]; -0.166 in experiment [11]. In addition, the composite z-score in experiment [12] is -0.827; in [13] it was 0.791; in experiment [14] it was 0.401; with Lefty1, 0.218; in experiment [16] it was 0.297. The composite Z-score in [1] is -0.418 (inactive). The z-score in [15] was 0.461; in experiment [17] it was -0.219 (inactive).
Turning to `NCCCCCNC(=O)[C@@H]1C[C@@H]2C(=O)N[C@@H](Cc3ccccc3)C(=O)N2[C@@H]1c1ccc(O)cc1`, the composite z-score with Albumin (Bos taurus) is 0.507; in [2], -0.0716; in [3], -0.108; in experiment [4] it was 0.231; in [5], 2.21; in experiment [6] it was -0.304. The composite z-score with Sam68 (KHDRBS1) was 1.24; in experiment [7] it was -0.129; in experiment [8] it was 0.968; in experiment [9], 1.85; in experiment [10], 0.958; in experiment [11] it was 0.255. For the same compound, the composite z-score in [12] was determined as 0.89; in experiment [13], 1.28; in experiment [14] it was 0.871; with Lefty1 it was 0.865; in [16], 0.86. In addition, the composite Z-score in experiment [1] is 0.839 (inactive). Moreover, the figures for the z-score in experiment [15] and in [17] were 0.972 and -0.365 (inactive), respectively.
